# Measurements published in PubChem BioAssay AID1159580 (chemical genetic matrix, 2015).
# The campaign covered roughly 5,500 compounds. About 2,000 (36%) were called active. About 18% were inconclusive and are not listed. The list shows a part of the results. Unmarked numbers belong to inactive results. Rule as the data show it: active = normalized growth mostly below about 0.91 (no sharp cut-off); inconclusive = no clear call, values can overlap the other calls; inactive = mostly above about 0.92.
# Assay: chemical genetic growth profiling, strain panel (AID 1159580);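 also: tested at 20 µM; growth read once vehicle control cultures reached saturation at 30 °C; 1 = growth at the plate median or of vehicle wells; lower values mean less growth of the strain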
# Conditions: S. cerevisiae deletion strains, growth OD
# [1] = locus YAR019C, strain CDC15, active compounds read low
# [2] = locus YBL105C, strain PKC1, active compounds read low
# [3] = locus YBR135W, strain CKS1, active compounds read low
# [4] = locus YBR136W, strain MEC1, active compounds read low
# [5] = locus YBR160W, strain CDC28, active compounds read low
# [6] = locus YDL017W, strain CDC7, active compounds read low
# [7] = locus YDL028C, strain MPS1, active compounds read low
# [8] = locus YDL101C, strain DUN1, active compounds read low
# [9] = locus YDL108W, strain KIN28, active compounds read low
# [10] = locus YDL132W, strain cdc53, active compounds read low
# [11] = locus YDL214C, strain PRR2, active compounds read low
# [12] = locus YDR052C, strain DBF4, active compounds read low
# [13] = locus YDR054C, strain cdc34, active compounds read low
# [14] = locus YDR226W, strain ADK1, active compounds read low
# [15] = locus YDR477W, strain SNF1, active compounds read low
# [16] = locus YER123W, strain YCK3, active compounds read low
# [17] = locus YER133W, strain GLC7, active compounds read low
# [18] = locus YFL009W, strain cdc4, active compounds read low
# [19] = locus YFL029C, strain CAK1, active compounds read low
# [20] = locus YFR003C, strain YPI1, active compounds read low
# [21] = locus YFR019W, strain FAB1, active compounds read low
# [22] = locus YFR028C, strain CDC14, active compounds read low
# [23] = locus YGR040W, strain KSS1, active compounds read low
# [24] = locus YGR052W, strain FMP48, active compounds read low
# [25] = locus YGR092W, strain DBF2, active compounds read low
# [26] = locus YHR030C, strain SLT2, active compounds read low
# [27] = locus YHR079C, strain IRE1, active compounds read low
# [28] = locus YHR082C, strain KSP1, active compounds read low
# [29] = locus YHR205W, strain SCH9, active compounds read low
# [30] = locus YIL147C, strain SLN1, active compounds read low
# [31] = locus YJL095W, strain BCK1, active compounds read low
# [32] = locus YJL128C, strain PBS2, active compounds read low
# [33] = locus YJL157C, strain FAR1, active compounds read low
# [34] = locus YJR016C, strain ILV3, active compounds read low
# [35] = locus YJR066W, strain TOR1 (second series), active compounds read low
# [36] = locus YJR066W, strain TOR1, active compounds read low
# [37] = locus YKL048C, strain ELM1, active compounds read low
# [38] = locus YKL067W, strain YNK1, active compounds read low
# [39] = locus YKL101W, strain HSL1, active compounds read low
# [40] = locus YKL193C, strain SDS22, active compounds read low
# [41] = locus YKL203C, strain TOR2, active compounds read low
# [42] = locus YLR113W, strain HOG1, active compounds read low
# [43] = locus YLR133W, strain CKI1, active compounds read low
# [44] = locus YLR403W, strain SFP1, active compounds read low
# [45] = locus YML070W, strain DAK1, active compounds read low
# [46] = locus YMR001C, strain CDC5, active compounds read low
# [47] = locus YMR205C, strain PFK2 (second series), active compounds read low
# [48] = locus YMR277W, strain FCP1, active compounds read low
# [49] = locus YNL006W, strain LST8, active compounds read low
# [50] = locus YNL020C, strain ARK1, active compounds read low
# [51] = locus YNL161W, strain CBK1, active compounds read low
# [52] = locus YNL183C, strain NPR1, active compounds read low
# [53] = locus YNL207W, strain RIO2, active compounds read low
# [54] = locus YNL222W, strain SSU72, active compounds read low
# [55] = locus YNL307C, strain MCK1 (second series), active compounds read low
# [56] = locus YOL078W, strain AVO1, active compounds read low
# [57] = locus YOL136C, strain PFK27, active compounds read low
# [58] = locus YOR061W, strain CKA2, active compounds read low
# [59] = locus YOR119C, strain RIO1, active compounds read low
# [60] = locus YOR231W, strain MKK1, active compounds read low
# [61] = locus YOR329C, strain SCD5, active compounds read low
# [62] = locus YPL031C, strain PHO85, active compounds read low
# [63] = locus YPL153C, strain RAD53, active compounds read low
# [64] = locus YPL204W, strain HRR25, active compounds read low
# [65] = locus YPL209C, strain IPL1, active compounds read low
# [66] = locus YPL256C, strain CLN2, active compounds read low
# [67] = locus YPR025C, strain CCL1, active compounds read low
# [68] = locus YPR106W, strain ISR1, active compounds read low
# [69] = locus YPR111W, strain DBF20, active compounds read low
# [70] = strain NNK1, active compounds read low
# [71] = strain TSCII, active compounds read low
compound,measurement,setting,value
Cc1nn(Cc2cccc(C(=O)Nc3ccc(Cl)cc3)c2)c(C)c1Br,normalized growth,[1],0.99
same,normalized growth,[2],0.976
same,normalized growth,[3],0.986
same,normalized growth,[4],0.976
same,normalized growth,[5],0.979
same,normalized growth,[6],0.985
same,normalized growth,[7],0.978
same,normalized growth,[8],0.981
same,normalized growth,[9],0.979
same,normalized growth,[10],0.976
same,normalized growth,[11],0.96
same,normalized growth,[12],0.986
same,normalized growth,[13],0.975
same,normalized growth,[14],0.978
same,normalized growth,[15],0.959
same,normalized growth,[16],0.946
same,normalized growth,[17],0.953
same,normalized growth,[18],0.978
same,normalized growth,[19],0.982
same,normalized growth,[20],0.977
same,normalized growth,[21],0.977
same,normalized growth,[22],0.981
same,normalized growth,[23],0.965
same,normalized growth,[24],1.01
same,normalized growth,[25],0.987
same,normalized growth,[26],1.1
same,normalized growth,[27],1.11
same,normalized growth,[28],1.06
same,normalized growth,[29],1.01
same,normalized growth,[30],0.978
same,normalized growth,[31],1
same,normalized growth,[32],0.952
same,normalized growth,[33],0.968
same,normalized growth,[34],0.985
same,normalized growth,[35],0.978
same,normalized growth,[36],1.06
same,normalized growth,[37],0.961
same,normalized growth,[38],0.965
same,normalized growth,[39],0.955
same,normalized growth,[40],0.975
same,normalized growth,[41],1.04
same,normalized growth,[42],0.923
same,normalized growth,[43],0.967
same,normalized growth,[44],0.99
same,normalized growth,[45],0.954
same,normalized growth,[46],0.979
same,normalized growth,[47],0.965
same,normalized growth,[48],0.98
same,normalized growth,[49],0.994
same,normalized growth,[50],0.965
same,normalized growth,[51],0.987
same,normalized growth,[52],1.04
same,normalized growth,[53],0.978
same,normalized growth,[54],0.981
same,normalized growth,[55],1
same,normalized growth,[56],0.973
same,normalized growth,[57],0.92
same,normalized growth,[58],0.96
same,normalized growth,[59],1.02
same,normalized growth,[60],0.968
same,normalized growth,[61],0.987
same,normalized growth,[62],0.963
same,normalized growth,[63],0.957
same,normalized growth,[64],0.935
same,normalized growth,[65],0.981
same,normalized growth,[66],1
same,normalized growth,[67],0.974
same,normalized growth,[68],0.982
same,normalized growth,[69],0.97
same,normalized growth,[70],0.982
same,normalized growth,[71],0.981
Cc1cc(C(=O)Nc2ccc(Cl)cc2)nn1C(C)(C)C,normalized growth,[1],0.985
same,normalized growth,[2],1
same,normalized growth,[3],0.995
same,normalized growth,[4],1
same,normalized growth,[5],0.99
same,normalized growth,[6],0.995
same,normalized growth,[7],1.01
same,normalized growth,[8],0.984
same,normalized growth,[9],0.993
same,normalized growth,[10],0.989
same,normalized growth,[11],0.967
same,normalized growth,[12],1
same,normalized growth,[13],0.984
same,normalized growth,[14],0.987
same,normalized growth,[15],0.973
same,normalized growth,[16],0.955
same,normalized growth,[17],0.97
same,normalized growth,[18],0.989
same,normalized growth,[19],0.984
same,normalized growth,[20],1
same,normalized growth,[21],0.992
same,normalized growth,[22],1
same,normalized growth,[23],0.978
same,normalized growth,[24],0.958
same,normalized growth,[25],0.982
same,normalized growth,[26],1.08
same,normalized growth,[27],0.866
same,normalized growth,[28],1.15
same,normalized growth,[29],0.951
same,normalized growth,[30],0.998
same,normalized growth,[31],0.849
same,normalized growth,[32],0.942
same,normalized growth,[33],0.973
same,normalized growth,[34],0.984
same,normalized growth,[35],0.962
same,normalized growth,[36],1.11
same,normalized growth,[37],0.983
same,normalized growth,[38],0.976
same,normalized growth,[39],0.975
same,normalized growth,[40],0.993
same,normalized growth,[41],1.05
same,normalized growth,[42],0.801 (active)
same,normalized growth,[43],0.967
same,normalized growth,[44],0.956
same,normalized growth,[45],0.958
same,normalized growth,[46],1
same,normalized growth,[47],0.966
same,normalized growth,[48],0.975
same,normalized growth,[49],0.992
same,normalized growth,[50],0.964
same,normalized growth,[51],0.986
same,normalized growth,[52],0.893
same,normalized growth,[53],0.998
same,normalized growth,[54],0.992
same,normalized growth,[55],0.977
same,normalized growth,[56],0.985
same,normalized growth,[57],0.96
same,normalized growth,[58],0.977
same,normalized growth,[59],1.02
same,normalized growth,[60],0.877
same,normalized growth,[61],1
same,normalized growth,[62],0.982
same,normalized growth,[63],0.957
same,normalized growth,[64],0.962
same,normalized growth,[65],1
same,normalized growth,[66],0.817 (active)
same,normalized growth,[67],0.999
same,normalized growth,[68],0.979
same,normalized growth,[69],0.978
same,normalized growth,[70],0.984
same,normalized growth,[71],0.985
